Source: PubChem BioAssay (EPA / NIEHS)
Records with an inconclusive call do not appear. Calls of active or inactive are those of the source. How the source made its calls, unless noted: active means hit-call score of the fitted dose curve at least 0.9, where 1 is the maximum; inactive means score below 0.9.

What was measured:
[1] = target: Estrogen-related receptor gamma (Homo sapiens) (UniProt P62508); assay: ATG_ERRg_TRANS: Attagene TRANS-FACTORIAL HepG2 Assay for human Estrogen-Related Receptor gamma (ERRg) (AID 2282977; active means hit-call score of the fitted dose curve at least 0.9, where 1 is the maximum;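 further: hits increase reporter signal over DMSO so potencies reflect activators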); conditions: HepG2 Attagene TRANS reporter, ERRg transactivation
Estrogen-related receptor gamma (Homo sapiens), sequence (P62508 whole entry, looked up, the tested form may be a part): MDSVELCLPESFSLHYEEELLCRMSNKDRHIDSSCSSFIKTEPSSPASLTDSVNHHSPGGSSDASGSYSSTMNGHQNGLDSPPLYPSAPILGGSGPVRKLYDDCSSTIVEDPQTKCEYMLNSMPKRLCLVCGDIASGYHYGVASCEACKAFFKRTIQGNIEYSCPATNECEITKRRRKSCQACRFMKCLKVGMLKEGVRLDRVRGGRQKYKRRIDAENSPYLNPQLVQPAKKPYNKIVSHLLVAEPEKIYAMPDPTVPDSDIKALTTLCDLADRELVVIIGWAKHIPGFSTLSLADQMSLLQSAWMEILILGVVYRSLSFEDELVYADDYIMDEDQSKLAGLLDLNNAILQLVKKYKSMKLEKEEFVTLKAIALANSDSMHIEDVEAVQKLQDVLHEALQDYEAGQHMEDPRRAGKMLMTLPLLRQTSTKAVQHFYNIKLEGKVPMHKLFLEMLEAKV
Summary of the method: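 Exogenous NR-Gal4 chimera activity was assessed in HepG2 cells bearing transfected GAL4-UAS reporters. After 24 h dosing, total RNA underwent RT-PCR, fluorescent primer extension and HpaI digestion before capillary electrophoresis, with gain of signal scored against DMSO.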

[2] = target: Oxysterols receptor LXR-alpha (Homo sapiens) (UniProt Q13133); assay: ATG_LXRa_TRANS: Attagene TRANS-FACTORIAL HepG2 Assay for human Liver X Receptor alpha (LXRa) (AID 2282980; active means hit-call score of the fitted dose curve at least 0.9, where 1 is the maximum); conditions: HepG2 Attagene TRANS reporter, LXRa transactivation
Oxysterols receptor LXR-alpha (Homo sapiens), sequence (Q13133 whole entry, looked up, the tested form may be a part): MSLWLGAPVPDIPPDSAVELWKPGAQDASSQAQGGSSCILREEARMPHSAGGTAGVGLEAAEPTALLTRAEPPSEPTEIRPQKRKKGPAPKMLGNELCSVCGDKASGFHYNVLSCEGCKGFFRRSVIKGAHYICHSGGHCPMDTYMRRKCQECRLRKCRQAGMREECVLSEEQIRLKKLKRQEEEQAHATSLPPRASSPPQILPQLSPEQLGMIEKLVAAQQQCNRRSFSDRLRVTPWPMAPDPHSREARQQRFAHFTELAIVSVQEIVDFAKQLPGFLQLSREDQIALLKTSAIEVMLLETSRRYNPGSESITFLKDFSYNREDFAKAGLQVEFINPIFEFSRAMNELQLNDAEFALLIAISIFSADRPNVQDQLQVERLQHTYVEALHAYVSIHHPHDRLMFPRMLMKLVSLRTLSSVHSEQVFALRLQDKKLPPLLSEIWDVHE
Summary of the method: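 In this multiplexed TRANS system, compounds act on HepG2 cells carrying GAL4-UAS reporter units and a receptor-GAL4 fusion for 24 h. Induced reporter RNA is amplified, fluorescently labelled and sized by capillary electrophoresis, with DMSO as baseline.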

[3] = target: Oxysterols receptor LXR-beta (Homo sapiens) (UniProt P55055); assay: ATG_LXRb_TRANS: Attagene TRANS-FACTORIAL HepG2 Assay for human Liver X Receptor beta (LXRb) (AID 2282981; active means hit-call score of the fitted dose curve at least 0.9, where 1 is the maximum); conditions: HepG2 Attagene TRANS GAL4-LXRb reporter, mRNA
Oxysterols receptor LXR-beta (Homo sapiens), sequence (P55055 whole entry, looked up, the tested form may be a part): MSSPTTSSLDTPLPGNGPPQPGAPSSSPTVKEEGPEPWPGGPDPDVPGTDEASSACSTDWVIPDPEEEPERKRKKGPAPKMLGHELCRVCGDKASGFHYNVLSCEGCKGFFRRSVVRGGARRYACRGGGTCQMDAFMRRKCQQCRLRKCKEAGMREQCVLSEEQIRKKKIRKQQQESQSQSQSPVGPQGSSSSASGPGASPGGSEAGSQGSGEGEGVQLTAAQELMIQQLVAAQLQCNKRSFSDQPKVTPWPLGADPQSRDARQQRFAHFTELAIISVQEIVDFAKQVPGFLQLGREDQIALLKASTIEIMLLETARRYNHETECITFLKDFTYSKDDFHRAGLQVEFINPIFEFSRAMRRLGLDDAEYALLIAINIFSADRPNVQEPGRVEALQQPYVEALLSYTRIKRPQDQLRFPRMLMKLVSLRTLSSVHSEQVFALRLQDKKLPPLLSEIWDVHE
Summary of the method: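 After 24 h of chemical treatment, transfected HepG2 cells yield total RNA; reporter cDNA is PCR-amplified, FAM-labelled, HpaI-cut and run on capillary electrophoresis. Signal reflects chimeric LXRb-Gal4 activity on GAL4-UAS reporters.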

[4] = target: Nuclear receptor subfamily 4 group A member 2 (Homo sapiens) (UniProt P43354); assay: ATG_NURR1_TRANS: Attagene TRANS-FACTORIAL HepG2 Assay for human Nuclear Receptor Related Protein 1 (NURR1) (AID 2282985; active means hit-call score of the fitted dose curve at least 0.9, where 1 is the maximum); conditions: HepG2 Attagene TRANS reporter, mRNA readout
Nuclear receptor subfamily 4 group A member 2 (Homo sapiens), sequence (P43354 whole entry, looked up, the tested form may be a part): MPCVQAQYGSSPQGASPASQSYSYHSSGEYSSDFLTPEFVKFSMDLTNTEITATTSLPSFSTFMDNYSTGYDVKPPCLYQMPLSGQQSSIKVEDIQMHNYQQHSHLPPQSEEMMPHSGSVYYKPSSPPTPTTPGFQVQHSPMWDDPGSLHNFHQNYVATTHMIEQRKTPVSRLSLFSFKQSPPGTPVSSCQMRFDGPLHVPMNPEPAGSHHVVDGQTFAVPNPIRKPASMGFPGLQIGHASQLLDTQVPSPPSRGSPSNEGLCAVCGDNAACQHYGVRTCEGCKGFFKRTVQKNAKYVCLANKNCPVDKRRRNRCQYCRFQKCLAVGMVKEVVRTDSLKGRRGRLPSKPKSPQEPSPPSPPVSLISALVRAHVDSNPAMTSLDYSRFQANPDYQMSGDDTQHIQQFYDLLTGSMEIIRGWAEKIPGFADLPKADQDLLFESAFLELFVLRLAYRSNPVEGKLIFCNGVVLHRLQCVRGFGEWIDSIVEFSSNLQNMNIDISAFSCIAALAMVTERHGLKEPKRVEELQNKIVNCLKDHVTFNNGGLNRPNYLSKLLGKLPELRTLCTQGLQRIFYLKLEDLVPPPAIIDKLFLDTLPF
Summary of the method: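 Measures transcriptional activation by an exogenous NR-Gal4 chimera in transfected HepG2 liver cells. After 24 h, reporter RNA is reverse-transcribed, amplified and resolved by capillary electrophoresis; DMSO defines baseline.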

[5] = target: Transcriptional activator Myb (Homo sapiens) (UniProt P10242); assay: ATG_Myb_CIS: Attagene CIS-FACTORIAL HepG2 Assay for human Myeloblastosis (Myb) Proto-Oncogene Transcription Factor (AID 2282986); conditions: HepG2 Attagene CIS-FACTORIAL Myb reporter transcription; actives raise or lower the signal
Transcriptional activator Myb (Homo sapiens), sequence (P10242 whole entry, looked up): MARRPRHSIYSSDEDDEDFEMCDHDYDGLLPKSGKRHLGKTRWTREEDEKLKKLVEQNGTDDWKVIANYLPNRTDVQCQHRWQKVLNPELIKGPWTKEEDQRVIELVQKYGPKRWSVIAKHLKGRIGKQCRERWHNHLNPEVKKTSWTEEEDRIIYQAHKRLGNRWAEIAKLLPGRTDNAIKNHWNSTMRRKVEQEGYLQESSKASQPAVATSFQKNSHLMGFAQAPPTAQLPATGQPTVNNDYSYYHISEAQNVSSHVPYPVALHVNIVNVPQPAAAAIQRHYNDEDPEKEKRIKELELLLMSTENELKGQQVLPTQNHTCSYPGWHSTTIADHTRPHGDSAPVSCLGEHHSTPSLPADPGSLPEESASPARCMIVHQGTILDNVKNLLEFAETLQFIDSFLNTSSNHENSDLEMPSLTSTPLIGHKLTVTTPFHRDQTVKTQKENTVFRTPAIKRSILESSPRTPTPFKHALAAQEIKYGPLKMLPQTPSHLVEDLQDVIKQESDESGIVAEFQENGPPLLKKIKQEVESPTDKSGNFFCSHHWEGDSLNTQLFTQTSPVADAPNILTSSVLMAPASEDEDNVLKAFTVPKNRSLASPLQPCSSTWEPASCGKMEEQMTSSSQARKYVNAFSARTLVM
Summary of the method: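 Endogenous transcription factor activity at a Myb-responsive cis element is reported in human liver HepG2 cells after 24 h chemical treatment. Reporter mRNA is detected by RT-PCR and capillary electrophoresis fluorescence, with DMSO as baseline.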

[6] = target: Nuclear respiratory factor 1 (Homo sapiens) (UniProt Q16656); assay: ATG_NRF1_CIS: Attagene CIS-FACTORIAL HepG2 Assay for human Nuclear Respiratory Factor 1 (NRF1) Orphan Gene (AID 2282987); conditions: HepG2 NRF1 cis-element reporter, Attagene multiplex; actives raise or lower the signal
Nuclear respiratory factor 1 (Homo sapiens), sequence (Q16656 whole entry, looked up): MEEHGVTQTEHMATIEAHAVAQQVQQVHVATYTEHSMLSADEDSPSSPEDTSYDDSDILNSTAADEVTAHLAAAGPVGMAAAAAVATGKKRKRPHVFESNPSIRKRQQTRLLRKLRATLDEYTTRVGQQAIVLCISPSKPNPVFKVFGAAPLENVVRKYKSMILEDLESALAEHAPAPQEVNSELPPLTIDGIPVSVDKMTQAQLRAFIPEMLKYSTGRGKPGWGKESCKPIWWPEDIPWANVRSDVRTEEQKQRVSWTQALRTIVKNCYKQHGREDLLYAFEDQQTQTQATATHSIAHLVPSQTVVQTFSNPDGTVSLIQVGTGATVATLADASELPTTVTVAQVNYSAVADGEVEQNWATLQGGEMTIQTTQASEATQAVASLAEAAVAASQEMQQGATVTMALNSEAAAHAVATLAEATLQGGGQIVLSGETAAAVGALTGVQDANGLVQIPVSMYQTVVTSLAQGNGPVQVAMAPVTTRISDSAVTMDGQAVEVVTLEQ
Summary of the method: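 Human hepatoma HepG2 cells carrying transfected promoter-regulated reporter units were incubated with test chemicals for 24 h. Reporter transcripts were measured by RT-PCR plus capillary electrophoresis, and endpoints derived by bidirectional fitting with DMSO as baseline.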

[7] = ATG_NFI_CIS: Attagene CIS-FACTORIAL HepG2 Assay for human Nuclear Factor I (NFI) (AID 2282989); conditions: HepG2 cis-regulatory reporter, NFI response element transcription; actives raise or lower the signal
Summary of the method: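 Transient MRTU transfection of HepG2 → 24 h chemical dosing → total RNA, oligo(dT) RT → PCR, 6-FAM primer extension, HpaI cut → capillary electrophoresis. Endpoint fitted bidirectionally relative to DMSO.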

[8] = ATG_NF_kB_CIS: Attagene CIS-FACTORIAL HepG2 Assay for human Nuclear Factor Kappa B (NF-kB) (AID 2282991); conditions: HepG2 Attagene cis-factorial NF-kB reporter mRNA; actives raise or lower the signal
Summary of the method: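 Multiplexed cis-reporter assay in transiently transfected HepG2. 24 h treatment; RNA isolated, RT-PCR, labelled fragments resolved by CE. DMSO baseline.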

[9] = ATG_NRF2_ARE_CIS: Attagene CIS-FACTORIAL HepG2 Assay for human Nuclear Factor Erythroid 2 Related Factor 2 (NFR2) response to Antioxidant Response Elements (ARE) (AID 2282992); conditions: HepG2 Attagene ARE/NRF2 reporter, transcription factor activity; actives raise or lower the signal
Summary of the method: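 Endogenous transcription factor activity in human liver HepG2 cells is tracked via a cis-element-driven reporter within a multiplexed set. mRNA induction is read by RT-PCR and capillary electrophoresis after 24 h, with DMSO as baseline.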

[10] = ATG_Oct_MLP_CIS: Attagene CIS-FACTORIAL HepG2 Assay for human Octamer-Binding Transcription Factor (Oct) (AID 2282993); conditions: HepG2 Attagene cis-factorial Oct reporter, mRNA; actives raise or lower the signal
Summary of the method: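 Transient MRTU transfection of HepG2 → 24 h compound treatment → RNA isolation, reverse transcription, PCR → 6-FAM primer extension, HpaI digest → capillary electrophoresis. Activity fitted both directions against DMSO.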

[11] = target: Glucocorticoid receptor (Homo sapiens) (UniProt P04150); assay: ATG_GR_TRANS: Attagene TRANS-FACTORIAL HepG2 Assay for human Glucocorticoid Receptor (GR) (AID 2282978; active means hit-call score of the fitted dose curve at least 0.9, where 1 is the maximum;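 further: activators score as hits since higher reporter transcript over DMSO is fitted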); conditions: HepG2 Attagene TRANS GR reporter, mRNA transcription
Glucocorticoid receptor (Homo sapiens), sequence (P04150 whole entry, looked up): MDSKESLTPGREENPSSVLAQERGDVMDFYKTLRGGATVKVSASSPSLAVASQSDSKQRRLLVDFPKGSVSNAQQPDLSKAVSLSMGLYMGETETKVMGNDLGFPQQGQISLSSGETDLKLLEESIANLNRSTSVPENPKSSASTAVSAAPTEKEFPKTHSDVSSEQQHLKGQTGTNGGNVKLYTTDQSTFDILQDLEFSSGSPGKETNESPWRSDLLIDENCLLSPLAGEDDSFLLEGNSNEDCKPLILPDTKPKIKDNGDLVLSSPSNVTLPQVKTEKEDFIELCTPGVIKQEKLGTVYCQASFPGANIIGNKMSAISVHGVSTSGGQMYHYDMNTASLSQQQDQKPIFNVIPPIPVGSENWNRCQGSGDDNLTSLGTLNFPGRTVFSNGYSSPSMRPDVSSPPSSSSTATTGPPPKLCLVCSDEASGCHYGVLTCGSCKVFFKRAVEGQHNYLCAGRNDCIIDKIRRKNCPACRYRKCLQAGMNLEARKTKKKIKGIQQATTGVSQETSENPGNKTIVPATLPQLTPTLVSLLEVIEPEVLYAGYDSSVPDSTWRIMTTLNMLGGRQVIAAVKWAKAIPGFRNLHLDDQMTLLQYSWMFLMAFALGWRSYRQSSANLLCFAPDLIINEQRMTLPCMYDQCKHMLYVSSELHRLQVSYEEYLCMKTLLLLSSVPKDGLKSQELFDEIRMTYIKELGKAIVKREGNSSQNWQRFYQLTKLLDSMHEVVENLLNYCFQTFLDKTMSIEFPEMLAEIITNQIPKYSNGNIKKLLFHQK
Summary of the method: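 Multiplexed TRANS reporter system, HepG2; 24 h exposure; RNA → oligo(dT) RT → reporter-specific PCR → 6-FAM primer extension → HpaI cut → CE fluorescence. Gain-of-signal vs DMSO.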

[12] = target: Hepatocyte nuclear factor 4-alpha (Homo sapiens) (UniProt P41235); assay: ATG_HNF4a_TRANS: Attagene TRANS-FACTORIAL HepG2 Assay for human Hepatocyte Nuclear Factor 4 alpha (HNF4a) (AID 2282982; active means hit-call score of the fitted dose curve at least 0.9, where 1 is the maximum); conditions: HepG2 HNF4a transactivation reporter, mRNA readout
Summary of the method: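 Multiplexed reporter assay: transfected HepG2, 24 h exposure, total RNA → oligo(dT) RT → PCR → 6-FAM extension → HpaI digest → CE fluorescence. DMSO = negative control.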

[13] = ATG_M_06_TRANS: Attagene TRANS-FACTORIAL HepG2 Assay for M06 Transcription Factor (Internal Marker) (AID 2282983; active means hit-call score of the fitted dose curve at least 0.9, where 1 is the maximum;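 further: reporter transcript level by RT-PCR then capillary electrophoresis fluorescence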); conditions: HepG2 Attagene TRANS M06 internal marker reporter
Summary of the method: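 Multi-reporter-transfected HepG2, 24 h treatment; reporter transcripts quantified via RT-PCR, primer-extension labelling and CE. DMSO-normalized gain-of-signal fit.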

[14] = ATG_M_32_TRANS: Attagene TRANS-FACTORIAL HepG2 Assay for M32 Transcription Factor (Internal Marker) (AID 2282984; active means hit-call score of the fitted dose curve at least 0.9, where 1 is the maximum;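 further: transcript level of a background control reporter unit measured by RT-PCR and capillary electrophoresis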); conditions: HepG2 Attagene TRANS M32 internal marker reporter
Summary of the method: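 Cell-based TRANS-format assay in HepG2: exogenous chimeric GAL4 reporter units transiently expressed, compounds applied 24 h. Reporter mRNA detected by RT-PCR plus capillary electrophoresis; this readout is an internal background marker.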

[15] = target: Myc proto-oncogene protein (Homo sapiens) (UniProt P01106); assay: ATG_Myc_CIS: Attagene CIS-FACTORIAL HepG2 Assay for human Myelocytomatosis (Myc) Proto-Oncogene Transcription Factor (AID 2282990); conditions: HepG2, Attagene cis-reporter transcription factor activity; actives raise or lower the signal
Myc proto-oncogene protein (Homo sapiens), sequence (P01106 whole entry, looked up): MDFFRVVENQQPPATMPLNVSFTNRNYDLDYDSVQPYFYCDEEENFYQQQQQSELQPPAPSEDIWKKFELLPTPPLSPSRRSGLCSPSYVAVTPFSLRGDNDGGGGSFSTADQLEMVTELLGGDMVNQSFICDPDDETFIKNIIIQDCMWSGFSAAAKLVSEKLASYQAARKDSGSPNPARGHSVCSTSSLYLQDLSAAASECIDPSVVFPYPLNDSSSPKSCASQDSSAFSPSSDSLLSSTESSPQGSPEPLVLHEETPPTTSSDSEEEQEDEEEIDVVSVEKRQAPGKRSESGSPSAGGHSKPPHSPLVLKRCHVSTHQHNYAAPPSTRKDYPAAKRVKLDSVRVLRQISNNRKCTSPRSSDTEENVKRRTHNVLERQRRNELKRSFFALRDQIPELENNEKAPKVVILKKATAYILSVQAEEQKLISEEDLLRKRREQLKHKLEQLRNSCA
Summary of the method: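 HepG2, transient MRTU transfection (cis promoters, endogenous TFs); 24 h dosing; TriZol RNA → oligo(dT) RT → PCR → 6-FAM primer extension → HpaI cut → CE. Bidirectional fit vs DMSO.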

[16] = target: Cellular tumor antigen p53 (Homo sapiens) (UniProt P04637); assay: ATG_p53_CIS: Attagene CIS-FACTORIAL HepG2 Assay for human p53 Transcription Factor (AID 2282994); conditions: HepG2 p53 cis-element reporter, Attagene mRNA; actives raise or lower the signal
Cellular tumor antigen p53 (Homo sapiens), sequence (P04637 whole entry, looked up, the tested form may be a part): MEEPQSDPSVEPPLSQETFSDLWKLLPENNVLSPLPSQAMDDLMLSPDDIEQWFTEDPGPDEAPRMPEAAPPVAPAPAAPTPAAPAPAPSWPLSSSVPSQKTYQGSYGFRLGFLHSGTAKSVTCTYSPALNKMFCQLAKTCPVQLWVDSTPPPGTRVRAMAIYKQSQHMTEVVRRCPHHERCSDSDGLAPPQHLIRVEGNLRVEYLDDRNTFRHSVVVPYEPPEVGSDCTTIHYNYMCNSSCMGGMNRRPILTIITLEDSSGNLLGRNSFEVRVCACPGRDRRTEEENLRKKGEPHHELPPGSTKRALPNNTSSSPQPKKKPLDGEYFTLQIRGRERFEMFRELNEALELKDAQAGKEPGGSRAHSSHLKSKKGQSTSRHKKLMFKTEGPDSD
Summary of the method: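 Steps: transfect HepG2 with multiplexed cis reporter constructs; dose chemicals 24 h; extract RNA, reverse-transcribe, PCR-amplify reporter sequences; FAM-label, HpaI-digest, resolve fragments by CE. Activity fitted both directions relative to DMSO.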

[17] = target: Bile acid receptor (Homo sapiens) (UniProt Q96RI1); assay: ATG_FXR_TRANS: Attagene TRANS-FACTORIAL HepG2 Assay for Farnesoid X Receptor (FXR) (AID 2282979; active means hit-call score of the fitted dose curve at least 0.9, where 1 is the maximum;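 further: hits raise reporter mRNA above DMSO so AC50 marks FXR activation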); conditions: HepG2 Attagene TRANS FXR-GAL4 reporter transcription
Summary of the method: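 After 24 h chemical treatment of transfected HepG2 cells, GAL4-UAS reporter transcripts driven by an exogenous FXR-GAL4 fusion were measured by RT-PCR and capillary electrophoresis. Increases over DMSO were fitted.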

Measured: outcome

CCCCOCCOCCOCCO
inactive: [1] | [2] | [3] | [4] | [5] | [6] | [7] | [8] | [9] | [10]

COc1ccc2[nH]cc(CCNC(C)=O)c2c1
inactive: [1] | [11] | [2] | [3] | [12] | [13] | [14] | [4] | [5] | [6] | [15] | [8] | [9] | [10] | [16]

CCCCCCCC(=O)N(C)C
inactive: [1] | [3] | [4] | [5] | [6] | [7] | [15] | [9] | [10] | [16]

CN(C)c1ccc(C=O)cc1
inactive: [1] | [11] | [17] | [3] | [12] | [13] | [14] | [5] | [6] | [7] | [15] | [8] | [10] | [16]

CC(=O)N(C)C
inactive: [1] | [11] | [5] | [15] | [10] | [16]
